The source of these data is PubChem BioAssay (EPA / NIEHS).

“And” between values parts separate entries of the source, which are not always exact repeats. Equal entries are not always repeated. Some compounds were tested as several samples or in several runs, with calls that do not always agree. The source made the active and inactive calls. Rule for the calls: active = hit-call score of the fitted dose curve at least 0.9, where 1 is the maximum; inactive = score below 0.9.

Read-out in this test: growth arrest and DNA damage 45 (GADD45A), GADD45A (gene 1647)
As to the kind of experiment: LTEA_HepaRG_GADD45A: Life Technologies and Expression Analysis (LTEA) Assay for growth arrest and DNA damage 45 (GADD45A) using HepaRG (AID 2283458). Particulars: mRNA level, 48 h; actives raise or lower the signal. Here is the method:
LTEA_HepaRG is a cell based, multiplexed-readout assay that uses HepaRG, a human liver cell line, with measurements taken at 48 hours after chemical dosing on a 96-well plate.LTEA_HepaRG_GADD45A is one of 102 assay component(s) measured in the LTEA HepaRG cell culture assay. It is a marker of Oxidative Stress.Data from the assay component LTEA_HepaRG_GADD45A was analyzed into 1 endpoint. This assay endpoint, LTEA_HepaRG_GADD45A, was analyzed with bidirectional fitting relative to DMSO as the negative control and baseline of activity. Using a type of inducible reporter, measures of mRNA induction for gain or loss-of-signal activity can be used to understand regulation of transcription factor activity. To generalize the intended target to other relatable targets, this assay endpoint is annotated to the cell cycle intended target family, where the subfamily is Oxidative Stress.
A total of 1060 chemcials from the ToxCast library were tested in eight-point concentration-response experiments. Cell culture and cytotoxicity assays were conducted at Thermo Fisher Scientific's Custom Services facility (Madison, WI). A single lot of human HepaRG cells (Thermo Fisher Scientific, Frederick, MD) was used for the cell culture experiments. 96-well format collagen type I coated plates of human HepaRG cells were prepared using established methods. Briefly, cryopreserved HepaRG cells were thawed, plated at a density of approximately 100,000 cells/well in HepaRG Thaw, Plate, and General Purpose media (HPRG770, Thermo Fisher Scientific), and incubated for 48 hours. 0.5% DMSO was selected as vehicle control to balance the requisite need of DMSO in HepaRG cultures to maintain differentiation (for example, baseline metabolism, proportions of hepatocytes vs. cholangiocytes), while enabling further hepatic receptor pathway activation (for example, PXR and CAR) in response to chemical exposure. 48 hours after plating, the culture medium was replaced with HepaRG Serum-Free Incudtion Media. Cells were exposed to each test chemical in duplicate and maintained in CO2 incubators for another 48 hours. Chemical plates were thawed to room temperature and 200x concentrations of treatment groups were prepared. 8-point conentration-reponse curves were made with the highest exposure at 100 uM, followed by half-log dilutions, all in 0.5% DMSO. Each test plate contained variouse controls, induction positive controls (1mM phenobarbital), cytotoxicity positive controls ([…] aflatoxin B1), vehicle controls (0.5% DMSO), and total lysis controls (0.5% DMSO). Cell morphology images were taken using an Essen IncuCyte FLR automated microscope, with six 96-well plates imaged in about 24 minutes. Images were captured and exported and JPEG files. Spent culture media was transfered to black-well plates for the LDH assay, and remaining media was sorted at -80 C for later use. Cells were treated with RLT buffer and frozen until shipped for gene expression analysis. Total RNA was isolated from the cell suspension in 75 uL of Buffer RLT (Qiagen, Germantown, MD 20874) by Quintiles/Expression Analysis (Durham, NC) using a custom isolation procedure. Total RNA from each plate well was transferred to a preamplification plate. Fluidigm's 96.96 Dynamic ArrayTM (Fluidigm, Amsterdam, the Netherlands) technology was used for gene expression analyses by quantitative reverse transcription polymerase chain reaction (qRT-PCR, performed by Quintiles/Expression Analysis, Durham, NC)89. Standard TaqManTM Assays (Applied Biosystems/ThermoFisher Scientific, Foster City, CA) were used to assess the expression of 93 genes selected based on their selectivity and sensitivity to important hepatic receptors known to be modulated by environmental chemicals; importance in human hepatocyte functionality; and hepatotoxicity. […]
As for `S=C(S)NCCNC(=S)S.[Mn+2].[S-]C([S-])=NCCN=C([S-])[S-].[Zn+2]`, the AC50 (usually the concentration giving half of the maximal activity seen) was 3.61 µM (active) and 2.03 µM (active); the call was inactive.

Consider `CCNc1nc(N)nc(Cl)n1`, for which the compound was classed as inactive.

Turning to `O=C(c1ccccc1)C1CCCCC1`, the result was inactive. The same measure, in the same setting: as for `CCOC(=O)C(C)Oc1ccc(Oc2nc3ccc(Cl)cc3o2)cc1` (stereo not given), the entry is “inactive”; as for `CCCCC(CC)CN1C(=O)C2C3C=CC(C3)C2C1=O` (stereo not given), “inactive”. As for `CCCCOC(=O)[C@@H](C)Oc1ccc(Oc2ccc(C(F)(F)F)cn2)cc1`, the result was inactive. The same measure, in the same setting: as for `CCCN(CCC)C(=O)SCC`, the entry is “inactive”. Consider `Oc1ccc(C(c2ccc(O)cc2)C(Cl)(Cl)Cl)cc1`, for which the AC50 was 90.9 µM (active). As for `CC(C)(C)[C@@H](O)[C@@H](Cc1ccc(Cl)cc1)n1cncn1`, the outcome was inactive. As to `O=C(O)c1ccccc1`, the call was inactive. As for `CCOC(=O)c1ccc(O)cc1`, the outcome was inactive.

Consider `O=C(Nc1ccc([N+](=O)[O-])cc1Cl)c1cc(Cl)ccc1O`, for which the AC50 is 4.29 µM (active). As to `CCCCOCCOCCOCc1cc2c(cc1CCC)OCO2`, the compound was classed as inactive. Regarding `C[C@]12C[C@H](O)[C@H]3[C@@H](CCC4=CC(=O)CC[C@@]43C)[C@@H]1CC[C@@H]2C(=O)CO`, the outcome was inactive. In the case of `CCN(Cc1c(F)cccc1Cl)c1c([N+](=O)[O-])cc(C(F)(F)F)cc1[N+](=O)[O-]`, the result was inactive.

For `CCOC(=O)C(C)Oc1ccc(Oc2cnc3cc(Cl)ccc3n2)cc1` (stereo not given), the compound was called inactive.

For the compound `CN(C)C(=O)Nc1ccc(Cl)c(Cl)c1`, the compound was called inactive. In the case of `C[C@]12CC[C@@H]3c4ccc(O)cc4C[C@@H](CCCCCCCCCS(=O)CCCC(F)(F)C(F)(F)F)[C@H]3[C@@H]1CC[C@@H]2O` (stereo not given in full), the AC50 is 0.105 µM (active). As to `COc1c(Cl)ccc(Cl)c1C(=O)O`, the compound was called inactive. With `S=C([S-])NCCNC(=S)[S-].[Mn+2]`, the AC50 was 5.52 µM (active). As to `CCOC(=O)NCCOc1ccc(Oc2ccccc2)cc1`, the AC50 was 79.5 µM (active). Turning to `CC(C)(c1ccc(O)cc1)c1ccc(O)cc1`, the outcome was inactive. On to `CCCOC(=O)NCCCN(C)C`, for which the result was inactive. Still for that read-out and setting: in the case of `CCCN(CCC)c1c([N+](=O)[O-])cc(C(F)(F)F)c(N)c1[N+](=O)[O-]` it was “inactive”. Consider `CC(=O)[C@H]1CC[C@H]2[C@@H]3CCC4=CC(=O)CC[C@]4(C)[C@H]3CC[C@]12C`, for which the AC50 is 47.8 µM (active). Regarding `CCCCC(CC)COC(=O)c1ccccc1C(=O)O` (stereo not given), the compound was classed as inactive. For the compound `C=CCOC(Cn1ccnc1)c1ccc(Cl)cc1Cl` (stereo not given), the AC50 was 59.1 µM (active). Take `COC(=O)c1ccc(I)cc1S(=O)(=O)NC(=O)Nc1nc(C)nc(OC)n1`: the compound was classed as inactive. Consider `CSC(=O)c1cccc2nnsc12`, for which the result was inactive. On to `N#CSCSc1nc2ccccc2s1`, for which the call was inactive. Turning to `c1ccc(Nc2ccccc2)cc1`, the result was inactive. `C#CCOC(=O)[C@@H](C)Oc1ccc(Oc2ncc(Cl)cc2F)cc1`: the AC50 was 12.4 µM (active). In the case of `CCOC(=O)COc1cc(-n2ncc(C(F)(F)F)c(C)c2=O)c(F)cc1Cl`, the compound was called inactive. As to `COCCO`, the compound was classed as inactive. For the compound `COC(=O)CSc1cc(N=c2sc(=O)n3n2CCCC3)c(F)cc1Cl`, the compound was called inactive. On to `CCCCCOC(=O)COc1cc(N2C(=O)C3=C(CCCC3)C2=O)c(F)cc1Cl`, for which the compound was classed as inactive. As for `Cc1nn(C)c(Oc2ccccc2)c1C=NOCc1ccc(C(=O)OC(C)(C)C)cc1`, the AC50 was 4.15 µM (active). Consider `O=C(O)C1(C(=O)Nc2ccc(Cl)cc2Cl)CC1`, for which the AC50 is 80.7 µM (active). Regarding `CCCCCCC(C)OC(=O)COc1nc(F)c(Cl)c(N)c1Cl` (stereo not given), the outcome was inactive.
